64 compounds from PubChem BioAssay AID504333 (National Center for Advancing Translational Sciences (NCATS), 2011) can be followed below.

Structures are written as SMILES. Among all 360,000 compounds or so, about 16,000 (4.4%) were called active. Another 9% or so got no clear call; they are omitted. Only a selection was taken, and actives are over-represented in it overall. Values without a mark were called inactive. The call rests on the fitted dose curve; in most records, active means well fitted inhibition curve with a large enough effect; inconclusive means small, poorly fitted or top-dose-only effect; inactive means no such curve, though single readings can be large or run the other way.
On the % scale 0 is the no-effect control and ±100 the full control effect; potency means the concentration at half of the fitted maximal effect.

Bromodomain adjacent to zinc finger domain protein 2B (Homo sapiens), sequence (Q9UIF8 whole entry, looked up, the tested form may be a part): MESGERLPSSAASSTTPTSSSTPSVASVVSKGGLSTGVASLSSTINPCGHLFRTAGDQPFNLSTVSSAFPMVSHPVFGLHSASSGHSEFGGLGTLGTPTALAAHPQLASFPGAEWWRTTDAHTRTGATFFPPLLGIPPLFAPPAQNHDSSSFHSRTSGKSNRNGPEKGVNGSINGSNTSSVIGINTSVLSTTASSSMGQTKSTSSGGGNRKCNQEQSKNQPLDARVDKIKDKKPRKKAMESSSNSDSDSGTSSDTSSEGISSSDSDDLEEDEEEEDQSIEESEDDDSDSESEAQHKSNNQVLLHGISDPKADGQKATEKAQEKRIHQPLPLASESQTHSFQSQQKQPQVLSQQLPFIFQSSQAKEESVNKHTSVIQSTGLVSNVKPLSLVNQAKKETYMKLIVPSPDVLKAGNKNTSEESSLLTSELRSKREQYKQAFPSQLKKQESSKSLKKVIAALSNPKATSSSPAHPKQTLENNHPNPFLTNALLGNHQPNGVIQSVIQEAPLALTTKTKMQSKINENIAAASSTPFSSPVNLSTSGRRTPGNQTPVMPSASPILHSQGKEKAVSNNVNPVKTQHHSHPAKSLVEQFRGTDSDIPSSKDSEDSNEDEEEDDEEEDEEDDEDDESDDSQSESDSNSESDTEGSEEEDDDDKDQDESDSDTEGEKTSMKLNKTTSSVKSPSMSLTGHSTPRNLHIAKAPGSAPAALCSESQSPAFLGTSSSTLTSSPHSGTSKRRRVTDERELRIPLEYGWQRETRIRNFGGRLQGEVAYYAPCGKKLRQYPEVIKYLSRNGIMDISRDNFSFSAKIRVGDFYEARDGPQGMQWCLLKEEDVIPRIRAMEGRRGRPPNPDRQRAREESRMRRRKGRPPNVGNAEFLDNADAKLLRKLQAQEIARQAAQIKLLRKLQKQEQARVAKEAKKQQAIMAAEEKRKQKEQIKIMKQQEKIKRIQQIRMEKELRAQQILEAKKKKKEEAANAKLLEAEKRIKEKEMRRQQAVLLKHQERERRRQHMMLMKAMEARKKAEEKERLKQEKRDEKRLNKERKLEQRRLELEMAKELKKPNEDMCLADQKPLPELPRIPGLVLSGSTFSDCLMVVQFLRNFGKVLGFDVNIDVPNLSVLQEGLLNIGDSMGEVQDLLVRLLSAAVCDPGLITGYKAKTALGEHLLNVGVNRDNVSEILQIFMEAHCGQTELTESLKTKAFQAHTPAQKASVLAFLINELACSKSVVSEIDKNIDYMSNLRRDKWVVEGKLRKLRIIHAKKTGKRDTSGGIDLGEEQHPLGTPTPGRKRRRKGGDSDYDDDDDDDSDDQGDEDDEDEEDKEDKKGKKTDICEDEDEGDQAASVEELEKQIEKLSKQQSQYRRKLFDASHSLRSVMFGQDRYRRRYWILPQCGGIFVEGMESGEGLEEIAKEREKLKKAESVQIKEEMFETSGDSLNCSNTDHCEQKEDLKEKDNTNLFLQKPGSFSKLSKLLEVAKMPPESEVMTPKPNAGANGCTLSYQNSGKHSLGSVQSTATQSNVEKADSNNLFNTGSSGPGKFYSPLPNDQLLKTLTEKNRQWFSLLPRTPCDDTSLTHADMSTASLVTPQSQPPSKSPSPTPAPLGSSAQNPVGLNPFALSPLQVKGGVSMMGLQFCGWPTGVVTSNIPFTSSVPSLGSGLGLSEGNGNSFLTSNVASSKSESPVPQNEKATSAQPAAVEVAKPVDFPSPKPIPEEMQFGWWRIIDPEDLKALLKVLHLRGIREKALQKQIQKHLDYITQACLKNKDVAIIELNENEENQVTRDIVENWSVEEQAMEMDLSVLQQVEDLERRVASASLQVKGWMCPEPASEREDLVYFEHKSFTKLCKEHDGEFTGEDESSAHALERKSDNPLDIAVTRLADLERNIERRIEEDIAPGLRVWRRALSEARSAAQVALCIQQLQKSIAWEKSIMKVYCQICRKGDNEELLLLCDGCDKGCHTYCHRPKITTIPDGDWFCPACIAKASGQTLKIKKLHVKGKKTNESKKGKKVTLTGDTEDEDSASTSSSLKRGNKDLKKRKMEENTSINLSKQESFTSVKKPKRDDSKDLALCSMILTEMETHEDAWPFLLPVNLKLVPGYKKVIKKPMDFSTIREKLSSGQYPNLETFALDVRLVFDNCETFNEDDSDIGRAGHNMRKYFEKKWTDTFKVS

The assay deals with Bromodomain adjacent to zinc finger domain protein 2B (Homo sapiens) (UniProt Q9UIF8). The experiment in a line: qHTS Assay for Inhibitors of BAZ2B. Further: nearly all actives have a fitted effect of over 60% in size. The note with it: AlphaScreen BAZ2B-H3K14Ac peptide displacement; series mostly up to 114 µM; activity change, negative = inhibition: at the top concentration. The gist of the method:
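BAZ2B 50 nM plus b-H3(5-23)K14Ac 50 nM, PBS pH 7.4/0.01% Tween-20, 30 min RT; compound added (max 110 uM), 30 min RT; streptavidin donor/Ni-chelate acceptor beads 10 ug/mL final, 20 min dark; AlphaScreen read.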
`CCCCOC(=O)CSc1ncnc2sc3c(c12)CCC(C)C3` (centres undefined): the “activity change, negative = inhibition” value was 18.9%.

On to `Cc1c(C)c(C)c2[nH]c(=S)[nH]c2c1C`, for which the “activity change, negative = inhibition” value is -9.72%. On the same count and under the same terms, the value for `COc1ccc(Cn2ccn(Cc3cccc(OC)c3)c(=O)c2=O)cc1` was -26.1%. Still for that read-out and setting: the value for `COc1ccccc1N1CCN(c2ccc([N+](=O)[O-])nc2)CC1` was -22%; that for `Cc1ccccc1NC(=O)Cn1c(=O)n(CC2CCC(C(=O)NCCc3ccccc3)CC2)c(=O)c2ccccc21` (centres undefined) was -1.6%; that for `CCn1c2c(c(=O)n3ncc(C(=O)N4CCN(c5ccccc5)CC4)c13)CN(Cc1ccc(OC)cc1)CC2` was -4.6%. Same read-out and setting: the value for `O=C(NCc1ccccc1)C(=O)NCC(c1ccco1)S(=O)(=O)c1ccc(Cl)cc1` (centres undefined) was -0.73%.

On to `COC(=O)c1ccc(NC(=S)NN2CCOCC2)cc1`, for which the “activity change, negative = inhibition” value is -14.3%. Take `O=C(Nc1c(-c2ccc(F)cc2)nc2ccccn12)c1cccc(F)c1`: the “activity change, negative = inhibition” value was 1.7%. Take `COc1ccc(CNC(=O)c2cc3c(=O)[nH]c4ccc(C)cc4c3s2)c(OC)c1`: the “activity change, negative = inhibition” value is 9.8%. `Cn1c(C(=O)N2CCCC(C(=O)NCc3ccccc3)C2)cc2sccc21` (centres undefined): the “activity change, negative = inhibition” value was -26%. Still for that read-out and setting: the value for `COc1cc(Cl)c(NC(=O)CC(C)S(=O)(=O)c2cc3c(cc2C)NC(=O)CO3)c(OC)c1` (centres undefined) was -12.4%.

As to `Cc1ccc(NC(=O)CN2c3ccccc3S(=O)(=O)c3ccccc32)cc1F`, the “activity change, negative = inhibition” value was -11.7%. Still for that read-out and setting: the value for `O=C1CSC2(C(=O)N(Cc3ccccc3)c3ccccc32)N1c1cccc(F)c1` (centres undefined) was -33%. `Cc1ccccc1C(=O)Nc1ccc(N2CCCCCC2)cc1`: the Potency is 31.6 µM (active). Take `Cc1cc(NC(=O)CSc2nnnn2-c2ccc(F)cc2)no1`: the “activity change, negative = inhibition” value was 4.09%. With `CC(C)C(c1nnnn1C(C)(C)C)N1CCN(Cc2cccnc2)CC1` (centres undefined), the Potency is 56.2 µM (active). Turning to `Nc1ccccc1SC(C[N+](=O)[O-])c1ccccc1` (centres undefined), the Potency is 44.7 µM (active).

As for `CCC(C(=O)Nc1cccc(Cl)c1C)n1nc(-c2ccc(C)cc2)ccc1=O` (centres undefined), the “activity change, negative = inhibition” value is -22.7%.

For the compound `COc1ccc(NC(=O)CCCN2C(=O)CCn3nc(-c4cn(C)c5ccccc45)cc32)cc1OC`, the “activity change, negative = inhibition” value is -24.7%. On the same count and under the same terms, for `Cc1ccc(Cl)cc1NC(=O)Cc1ccc(-n2c(C)nc3cccnc32)cc1` the value was -5.91%; for `CSc1nn(Cc2cccc(C)c2)c(N)c1S(=O)(=O)c1ccccc1`, 22.9%.

`CCOc1cc(/C=C2\C(=N)N3N=C(C)SC3=NC2=O)ccc1OCCOc1ccccc1`: the “activity change, negative = inhibition” value is -2.46%.

In the case of `C/C(=N\NC(N)=S)c1ccncc1`, the Potency was 50.1 µM (active). `CCn1c(SCc2cccc(C(=O)O)c2)nnc1-c1ccc(Cl)cc1`: the “activity change, negative = inhibition” value was -9.13%.

Consider `O=C(COc1ccc(Cl)cc1)Nc1ccccc1OCc1cc(=O)n2ccccc2n1`, for which the “activity change, negative = inhibition” value is 3.37%. Consider `O=C(Cn1c(=O)n(Cc2ccccc2)c(=O)c2sc3ccccc3c21)Nc1ccccc1F`, for which the “activity change, negative = inhibition” value is 2.08%. Take `COc1ccc(NCc2nnc(SCc3ccccc3)n2-c2ccc(OC)cc2)cc1`: the Potency is 50.1 µM (active). `Cc1ccc(-n2c(SCC(=O)c3ccccc3)nc3c([nH]c4ccccc43)c2=O)cc1`: the “activity change, negative = inhibition” value is 2.93%. Same read-out and setting: for `CCn1c(=O)c(=O)n(CC)c2cc(N3CCCCC3)c(NC(=O)c3cccc(F)c3)cc21` the value was 2.52%; for `Cc1ccccc1CSc1nnc(Cn2c(=O)sc3ccccc32)n1C`, -2.9%.

For `COc1ccc(CC(=O)Nc2nc3n(n2)C(c2ccccc2)CC(=O)N3)cc1OC` (centres undefined), the “activity change, negative = inhibition” value was -28.7%. Consider `CCn1c2ccccc2c2cc(NC(=O)CNC)ccc21`, for which the Potency is 56.2 µM (active).

For `O=C(Nc1nc(-c2cccnc2)cs1)c1ccccc1F`, the “activity change, negative = inhibition” value is 12.8%. Consider `CNc1ccc(-c2nc(-c3ccccc3C)no2)cc1[N+](=O)[O-]`, for which the “activity change, negative = inhibition” value was -24.4%.

In the case of `CCOC(=O)CCc1c(C)c2ccc(OCc3nn[nH]n3)c(C)c2oc1=O`, the “activity change, negative = inhibition” value was -1.46%. Still for that read-out and setting: for `CCOC(=O)c1ccc(NC(=O)c2csc3c2CCCCC3)cc1` the value was -0.642%; for `COC(=O)c1scc(-c2ccc(C)cc2)c1S(=O)(=O)Nc1cc(Cl)c(OC)cc1OC`, -22.8%; for `COc1cccc(N2C(=O)C3CCCN3C2c2ccc(F)cc2)c1` (centres undefined), 3.79%. On the same count and under the same terms, the value for `COc1cc2ccccc2cc1C(=O)Nc1cccc(-c2nc3ccccc3o2)c1` was 1.7%; that for `S=C(NCCc1ccccc1)NCC1CCCO1` (centres undefined) was 5.46%; that for `COc1ccccc1OCC(O)CN1CCOCC1` (centres undefined) was -19.8%. Still for that read-out and setting: the value for `Cc1ccccc1NC(=O)Cn1c(=O)n(CCc2ccccc2)c(=O)c2ccccc21` was 1.27%.

In the case of `COc1ccc(/C=C/C(=O)c2cc(Br)ccc(=O)c2O)cc1`, the Potency is 44.7 µM (active). Turning to `CCCCCn1c(CCCNC(=O)c2ccccc2OC)nc2ccccc21`, the “activity change, negative = inhibition” value was -12.8%. The same measure, in the same setting: the value for `CCc1ccc(-n2nc(C)c3c(C)cc(=O)n(CC(=O)Nc4ccc(F)cc4C)c32)cc1` was -2.03%. The same measure, in the same setting: the value for `CCc1ccccc1NC(=O)N1CCC2(CC1)Oc1ccccc1C(=O)N2Cc1ccccc1F` was -2.22%; that for `FC(F)(F)c1nc2ccccc2nc1N/N=C/c1ccc(Cl)cc1` was -34.1%; that for `CCOC(=O)C1CCN(C(=O)/C=C/c2cc(OC)c(OC)c(OC)c2)CC1` was 6.29%.

Turning to `O=C1CC(c2ccccc2)=NN1c1ccc([N+](=O)[O-])cc1`, the Potency is 25.1 µM (active).

In the case of `Nc1ccc(Nc2ccccc2)cc1`, the Potency was 35.5 µM (active).

Regarding `CCN(CC)CCOc1ccc2c(c1)C(=NNC(=O)c1ccccn1)c1cc(OCCN(CC)CC)ccc1-2`, the Potency was 20 µM (active). In the case of `Cc1ccc(Nc2nnc(SCC(=O)c3cc4ccccc4o3)s2)cc1C`, the “activity change, negative = inhibition” value is -32.6%. The same measure, in the same setting: for `Cc1nc2c(-c3ccccc3)c(C)nn2c(C)c1CCC(=O)NCCc1ccccc1` the value was 3.94%; for `CC(=O)Nc1cc(C(=O)NCc2ccc(F)cc2)ccc1Sc1ccc(F)cc1`, -0.997%. Regarding `O=S(=O)(c1ccc(F)cc1)N1CCN(Cc2ccccc2C(F)(F)F)CC1`, the Potency was 28.2 µM (active).

As to `Cn1c(=O)c2c(nc(SCC(=O)Nc3ccc(F)cc3)n2Cc2ccc(Cl)cc2)n(C)c1=O`, the “activity change, negative = inhibition” value is 2.76%. Still for that read-out and setting: for `CCOc1ccc(-c2nonc2NC(=O)c2oc3ccc(CC)cc3c2C)cc1` the value was 45.4%.

Turning to `Cc1nn(C(C)C(=O)NCCC2=CCCCC2)c(=O)c2nn(-c3ccccc3)c(C)c12` (centres undefined), the “activity change, negative = inhibition” value was -18.5%. On the same count and under the same terms, for `COc1ccc(C2=CC(c3ccccc3Cl)n3nc(-c4ccc(Cl)cc4)nc3N2)cc1` (centres undefined) the value was -5.56%; for `CCOC(=O)N1CCc2c(sc(NCc3cccc(F)c3)c2C(=O)Nc2ccccc2OCC)C1`, -24.5%.

For the compound `C/C(=N\Nc1cccc(C(=O)O)c1)c1ccc2c(c1)Nc1ccccc1S2`, the Potency is 44.7 µM (active). For the compound `CCOc1ccccc1CNS(=O)(=O)c1cc(-c2cc(C)no2)ccc1C`, the “activity change, negative = inhibition” value is 0.315%. Same read-out and setting: for `COc1ccc(C(=O)/C=C/c2cccnc2)c(OC)c1` the value was 2.6%.
